The structures appear in SMILES notation. Where a name gives a salt, the structure may show the parent alone.

What all share (test): Euclidean distance of Cell Painting phenotypic profile (signed KS, 77 features) to DMSO centroid (dimensionless distance); 5 or 10 uM (library dependent); higher = stronger phenotypic change vs DMSO (phenoactivity)
Holding throughout (conditions): 48 h

One experiment relates to 786-O. The procedure, abridged:
(§1)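 Phenoactivity is computed as Euclidean distance to the median vehicle profile. The profiles, drawn from 77 Harmony features scored as signed Kolmogorov-Smirnov statistics versus same-plate vehicle wells, were corrected for plate position, correlation-weighted and replicate-averaged at the top dose. Stained cells were imaged confocally at 20X (9 fields/well) after 48 h with library compounds at 10 or 5 uM, 0.1% DMSO final, in five cancer lines and a healthy fibroblast line.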

Another experiment has as its system A549. The procedure, abridged: as §1
For another experiment, the system named is DU145. The procedure, abridged: as §1
Another experiment has as its system FB. An outline of the steps:
as §1

In a further experiment the test system is HEPG2. The procedure, abridged: as §1
The subject of a further experiment is OVCAR4. The procedure, abridged:
as §1

Turning to `Cn1c(=O)cc(N2CCC[C@@H](N)C2)n(Cc2cc(F)ccc2C#N)c1=O` [Trelagliptin], the Euclidean distance was found to be 0.94 in the experiment on 786-O; 0.495 in the experiment with A549; 0.985 in the experiment with DU145; 0.998 with FB; 0.668 with HEPG2; 0.953 with OVCAR4.

Consider `Cc1cnc(Nc2ccc(OCCN3CCCC3)cc2)nc1Nc1cccc(S(=O)(=O)NC(C)(C)C)c1`, for which the Euclidean distance came to 4.21 in the experiment with 786-O; 4.4 with A549; 2.95 with DU145; 4.43 with FB; 2.96 in the experiment on HEPG2; 3.56 in the experiment on OVCAR4.

With `O=C(NC1CCOCC1)c1ccc(-c2cc(-c3c[nH]nc3-c3ccccn3)ccn2)cc1`, the Euclidean distance in the experiment on 786-O is 1.22; with A549, 0.965; with DU145 it was 0.674; in the experiment on FB, 1.3; in the experiment on HEPG2 it was 1.01; in the experiment on OVCAR4, 0.73.

With `O=S(=O)(O)CCSSCCS(=O)(=O)O` [Dimesna], the Euclidean distance came out at 0.983 in the experiment with 786-O; 1.01 in the experiment on A549; 1.18 with DU145; 1.16 with FB; 0.803 with HEPG2; 1.13 in the experiment with OVCAR4.

On to `CN[C@@H](C)C(=O)N[C@H](C(=O)N1CCC[C@H]1C(=O)Nc1snnc1-c1ccccc1)C1CCCCC1`, for which the Euclidean distance was 0.872 with 786-O; 1.58 in the experiment with A549; 0.883 with DU145; 1.38 with FB; 0.88 in the experiment on HEPG2; 3.41 with OVCAR4.

As to `CNC(=O)c1cc(Oc2ccc(NC(=O)Nc3cc(C(C)(C)C)nn3-c3ccc4ncccc4c3)c(F)c2)ccn1` [DCC-2036 (Rebastinib)], the Euclidean distance with 786-O came out at 2.89; with A549 it was 3.75; with DU145 it was 4.62; in the experiment on FB, 2.57; in the experiment on HEPG2, 2.72; in the experiment with OVCAR4, 2.63.

On to `CS(=O)(=O)CCNCc1ccc(-c2ccc3ncnc(Nc4ccc(OCc5cccc(F)c5)c(Cl)c4)c3c2)o1` [Lapatinib], for which the Euclidean distance in the experiment with 786-O was found to be 4.13; with A549, 3.1; in the experiment on DU145, 2.2; in the experiment with FB, 2.22; in the experiment with HEPG2, 3.72; with OVCAR4, 3.77.

Take `CN(C)c1ccc(-c2nc3ncc(Cl)c(N4CCN(CC(=O)Nc5nccs5)CC4)c3[nH]2)cc1`: the Euclidean distance in the experiment on 786-O came to 1.74; with A549, 1.55; in the experiment with DU145, 1.32; in the experiment on FB, 1.56; in the experiment on HEPG2, 0.715; in the experiment with OVCAR4, 1.59.

Regarding `CC[C@@H]1/C=C(\C)C[C@H](C)C[C@H](OC)[C@H]2O[C@@](O)(C(=O)C(=O)N3CCCC[C@H]3C(=O)O[C@H](/C(C)=C/[C@@H]3CC[C@H](Cl)[C@H](OC)C3)[C@H](C)[C@@H](O)CC1=O)[C@H](C)C[C@@H]2OC` [Pimecrolimus], the Euclidean distance came out at 1.47 in the experiment on 786-O; 1.85 in the experiment with A549; 2.17 in the experiment on DU145; 2.13 in the experiment on FB; 0.886 in the experiment on HEPG2; 1.29 with OVCAR4.

Take `O=C(NC[C@H](O)CO)c1ccncc1Nc1ccc(I)cc1F`: the Euclidean distance with 786-O stood at 2.39; with A549, 2.67; in the experiment with DU145, 2.49; with FB, 3.7; in the experiment on HEPG2 it was 1.53; in the experiment with OVCAR4, 2.4.

For `Cc1cc(C)c2c(c1)[C@@H](N(Cc1cc(C(F)(F)F)cc(C(F)(F)F)c1)c1nnn(C)n1)CCCN2C[C@H]1CC[C@H](C(=O)O)CC1`, the Euclidean distance with 786-O is 1.71; in the experiment with A549, 1.7; in the experiment with DU145, 1.3; in the experiment on FB, 1.05; with HEPG2 it was 1.05; with OVCAR4, 1.25.

With `CN(C)c1cc(CNCC(C)(C)C)c(O)c2c1C[C@H]1C[C@H]3[C@H](N(C)C)C(O)=C(C(N)=O)C(=O)[C@@]3(O)C(O)=C1C2=O` [Omadacycline tosylate], the Euclidean distance with 786-O worked out at 1.25; with A549, 0.879; with DU145 it was 1.21; in the experiment with FB, 1.14; in the experiment on HEPG2 it was 0.757; in the experiment on OVCAR4, 1.46.

Turning to `Nc1ncnc2c1c(-c1cnc3[nH]ccc3c1)nn2C1CCCC1`, the Euclidean distance worked out at 4.92 in the experiment on 786-O; 5.03 in the experiment with A549; 4.39 in the experiment on DU145; 4.32 in the experiment on FB; 4.53 in the experiment on HEPG2; 3.29 with OVCAR4.

For the compound `CC(C)c1cc(C(C)C)c(CC(=O)NS(=O)(=O)Oc2c(C(C)C)cccc2C(C)C)c(C(C)C)c1` [Avasimibe], the Euclidean distance with 786-O was determined as 4.24; in the experiment on A549, 1.79; with DU145, 0.813; in the experiment with FB it was 0.86; with HEPG2, 0.752; with OVCAR4, 0.819.

In the case of `COc1cc(NS(=O)(=O)c2ccc(N)cc2)nc(OC)n1` [SulfadiMethoxine sodium], the Euclidean distance in the experiment with 786-O turned out to be 1.05; in the experiment with A549, 0.781; with DU145 it was 0.776; with FB, 1.03; in the experiment with HEPG2, 0.428; in the experiment on OVCAR4, 0.631.

`Cc1cccc(-c2nn3c(c2-c2ccnc4ccc(C(N)=O)cc24)CCC3)n1`: the Euclidean distance came to 1.39 with 786-O; 1.06 in the experiment on A549; 0.926 with DU145; 1.47 in the experiment with FB; 1.04 in the experiment with HEPG2; 1.18 in the experiment on OVCAR4.

`CCCCNc1cc(C(=O)O)cc(S(N)(=O)=O)c1Oc1ccccc1` [Bumetanide]: the Euclidean distance was determined as 1.24 in the experiment with 786-O; 1.15 in the experiment on A549; 1.04 in the experiment on DU145; 1.5 with FB; 1.38 in the experiment with HEPG2; 1.64 with OVCAR4.

As to `Nc1nnc(-c2cccc(Cl)c2Cl)c(N)n1` [Lamotrigine], the Euclidean distance was determined as 0.851 with 786-O; 1.05 with A549; 0.825 in the experiment on DU145; 1.12 in the experiment with FB; 0.712 with HEPG2; 1.42 in the experiment on OVCAR4.

For the origin of these results see the supplement of paper PMC10127200.
